Measured values from PubChem BioAssay AID1851 (National Center for Advancing Translational Sciences (NCATS), 2009).
Several values for one entry are separate records, joined by “and”; a condition that tells them apart may be missing. Identical values can stand only once. The campaign covered roughly 16,000 compounds. About 2,600 (16%) were called active. Roughly 20% stayed inconclusive and do not appear here. Calls come from the whole dose curve; as a rule, active = well fitted curve in the direction sought with a large enough effect; inconclusive = small, poorly fitted or top-dose-only effect, or effect the other way; inactive = no such curve, though single readings can be large or run the other way. The entries come from a sample that favours actives as a whole.

Each compound was assayed against Cytochrome P450 2D6 (Homo sapiens) (UniProt P10635) (assay: Cytochrome panel assay with activity outcomes). Settings: recombinant CYP, pro-luciferin dealkylation, luminescence, p450-cyp2d6; series mostly up to 57.1 µM.
Cytochrome P450 2D6 (Homo sapiens), sequence (P10635 whole entry, looked up): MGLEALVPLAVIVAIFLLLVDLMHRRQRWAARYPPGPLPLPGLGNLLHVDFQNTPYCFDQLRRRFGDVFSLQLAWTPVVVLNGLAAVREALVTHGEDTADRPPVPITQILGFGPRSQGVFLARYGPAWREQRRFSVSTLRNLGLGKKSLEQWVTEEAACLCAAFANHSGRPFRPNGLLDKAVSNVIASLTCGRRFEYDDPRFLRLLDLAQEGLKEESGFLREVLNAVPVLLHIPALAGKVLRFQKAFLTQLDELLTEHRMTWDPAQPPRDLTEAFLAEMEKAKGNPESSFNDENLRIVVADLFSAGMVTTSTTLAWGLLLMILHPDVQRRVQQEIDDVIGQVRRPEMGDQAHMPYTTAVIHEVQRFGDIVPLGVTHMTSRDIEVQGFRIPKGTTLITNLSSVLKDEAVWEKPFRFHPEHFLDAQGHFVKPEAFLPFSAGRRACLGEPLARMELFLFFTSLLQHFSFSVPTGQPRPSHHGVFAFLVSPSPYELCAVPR
Protocol: The P450 gene superfamily is involved in the metabolism and clearance of xenobiotics. This assay used various human CYP P450 isozymes to measure the dealkylation of various pro-luciferin substrates to luciferin. The luciferin is then measured by luminescence after the addition of a luciferase detection reagent. Pro-luciferin substrate concentration in the assay was equal to its KM for its CYP P450 isozyme. Inhibitors and some substrates limit the production of luciferin, and decrease measured luminescence.
NCGC Assay Protocol Summary:
1, Reagent, 2 uL, Isozyme and Pro-Luciferin
2, Library compounds, 23 nl, 40 uM to 0.24 nM dilution series
3, Controls, 23 nl, Isozyme specific inhibitor
4, Reagent, 2 uL, NADPH regeneration solution
5, Incubation time, 60 min, Isozyme specific temperature
6, Reagent, 4ul, Detection reagent
7, Incubation time, 20 min, Isozyme specific temperature
8, Detection, 1 sec, ViewLux luminescent read
The luciferase-based P450-GloTM Screening Systems were obtained from Promega (Madison, WI) for CYP 1A2 (V9770), CYP 2C9 (V9790), CYP2 C19 (V9880), CYP 2D6 (V9890), and CYP 3A4 Luciferin-PPXE (V9910) and were adapted for 1,536-well microplates and an automated protocol. The control compounds furafylline for 1A2 (F124), sulfaphenazole for CYP 2C9 (S0758), ketoconazole for CYP 2C19 (K1003), quinidine for 2D6 (Q3625), and ketoconazole for 3A4 (K1003) were purchased from Sigma Aldrich (St. Louis, MO). Recombinant P450 enzymes were obtained from baculovirus constructs expressed in insect cells (BD/Gentest).
Medium-binding white solid Kalypsys plates used. Mixtures kept on ice. 1A2: 10 nM 1A2, 100 uM Luc-ME, 100 mM KPO4; 2C9: 10 nM 2C9, 100 uM Luc-H, 25 mM KPO4; 2C19: 5 nM 2C19, 10 uM Luc-H EGE, 50 mM KPO4; 2D6: 5 nM 2D6, 30 uM Luc-ME EGE, 100 mM KPO4; 3A4: 10 nM, 25 uM Luc-PPXE. All amounts are reflected in their final concentration, working concentration is 2x.
NADPH regeneration solution: 1.3 mM NADP+, 3.3 mM glucose-6-phosphate, 3.3 mM MgCl2, 0.4 U/mL glucose-6-phosphate dehydrogenase for all isozymes, 200 mM KPO4 for 3A4. Mixture prepared at RT but kept on ice during automated run.
RT incubation in auxilliary plate hotel for 1A2, 2D6, and 3A4; 37C for 2C9 and 2C19.
Keywords: P450, CYP1A2, CYP2C19, CYP2C9, CYP2D6, CYP3A4, Luciferase, MLSMR, MLSCN, NIH Roadmap, qHTS, NCGC
% is set by controls: 0 for no effect and ±100 for the full control effect.

SMILES	AC50	activity, negative = inhibition
NC[C@@H](CC(=O)O)c1ccc(Cl)cc1	inactive	–
O=C(Oc1ccccc1)N1CCC2(CCN(Cc3ccncc3)CC2)CC1	inactive	–
O=C(O)CP(=O)(O)c1ccc(Cl)cc1	inactive	–
NC(=NCCc1ccc(I)cc1)SCCCc1cnc[nH]1	inactive	–
Cc1c(C(=O)c2ccc3ccccc3c2)c2cccc3c2n1[C@H](CN1CCOCC1)CO3	inactive	–
CP(=O)(O)CCCN	inactive	–
CCC[C@@](C)(COC(N)=O)COC(=O)NC(C)C	–	-0.665% [at 25.6 µM] (inactive)
CCN1CCN(Cc2cc(OC)c(OC)cc2[N+](=O)[O-])CC1	6.31 µM (active)	–
O=C1NC(=S)NC(=O)C1=Cc1cccc2cc3ccccc3cc12	–	-0.164% [at 11.4 µM] (inactive)
N#Cc1ccc(CN2CCC3(CC2)CCN(C(=O)Oc2ccccc2)CC3)cc1	inactive	–
C[C@H](CC(C#N)(c1ccccc1)c1ccccc1)N1CCCCC1	2.51 µM (active)	–
CCOC(=O)c1[nH]c(C)c(C(=O)N2CCC3(CC2)OCCO3)c1C	inactive	–
CN(C)CCCc1c[nH]c2ccccc12	–	-8.71% [at 11.4 µM] (inactive)
Cc1cc(C)c(-n2c(O)c(C=NCCN3CCOCC3)c(=O)[nH]c2=O)c(C)c1	inactive	–
COc1ccc(C(=O)c2c(C)n(CCN3CCOCC3)c3cc(I)ccc23)cc1	inactive	–
COC1=C(C)C(=O)c2c(c(COC(N)=O)c3n2C[C@@H]2[C@@H]3N2C)C1=O (stereo partly drawn)	1.58 µM (active)	–
COc1cc(/C=N/NC(=O)CN2CC(c3ccccc3)CC2=O)ccc1OC(=O)N(C)C (stereo not drawn)	inactive	–
NC(=O)c1ccc(C(=O)Nc2ccc([As](=O)(O)O)cc2)cc1	–	-0.507% [at 11.4 µM] (inactive)
N#Cc1ccc(CN2CCCC3(CCN(C(=O)Oc4ccccc4)CC3)C2)cc1	inactive	–
CN1CCC2(CC1)CCN(C(=O)Oc1ccccc1)CC2	inactive	–

SMILES	AC50	activity, negative = inhibition
COc1ccccc1CC1C(=O)C2CCN1CC2 (stereo not drawn)	11.2 µM (active)	–
CCN(CC)C(=O)N[C@@H]1C[C@H]2c3cccc4[nH]cc(c34)C[C@@H]2N(C)C1	15.8 nM (active) and 10 nM (active)	–
NCc1cc(=O)[nH]o1	inactive	–
CC(C)C[C@H]1C(=O)N2CCC[C@@H]2[C@@]2(O)O[C@](NC(=O)[C@@H]3C=C4c5cccc6[nH]cc(c56)C[C@@H]4N(C)C3)(C(C)C)C(=O)N12	inactive	–
CN1C2CCC1/C(=C\c1ccccc1)C(=O)/C2=C\c1ccccc1	0.158 µM (active)	–
c1ccc2c(c1)Sc1ccccc1N2C[C@H]1CN2CCC1CC2	0.398 µM (active)	–
CCCN1CCC[C@H](c2cccc(O)c2)C1	inactive	–
c1ccc2c(c1)-c1ccccc1C2N1CC2CCC(CC2)C1	3.98 µM (active)	–
O=C(/C=C\c1ccc(Cl)cc1)N[C@@]12CCC(=O)[C@@H]3Oc4c(O)ccc5c4[C@@]31CCN(CC1CC1)[C@@H]2C5	5.01 µM (active)	–
CC(=O)O[C@H]1CC[C@@]2(C)[C@@H](CC[C@H]3[C@H]2CC(=O)[C@@]2(C)[C@@H]3C[C@H]3CC(C)=CC(=O)[C@H]32)C1	–	2.72% [at 11.4 µM] (inactive)
CN(C)CCCNc1c2c(nc3ccc(Cl)cc13)CCCC2	–	9.14% [at 11.4 µM] (inactive)
Cc1nc(N)sc1CCN	inactive	–
C[N+]1([O-])[C@@H]2CC(OC(=O)[C@@H](CO)c3ccccc3)C[C@@H]1[C@H]1O[C@H]12 (stereo partly drawn)	inactive	–
CCCCCC[C@H]1C(=O)O[C@H](C)[C@H](NC(=O)c2cccc(NC=O)c2O)C(=O)O[C@@H](C)[C@H]1OC(=O)CC(C)C	–	-19.5% [at 25.6 µM] (inactive)
CC(=O)c1c(O)c(C)c(O)c(Cc2c(O)c3c(c(C(=O)/C=C\c4ccccc4)c2O)OC(C)(C)C=C3)c1O	inactive	–
c1ccc2nc(N3CCNCC3)ccc2c1	inactive	–
CC1(C)CCC(C)(C)c2c1ccc(O)c2Cc1c(O)ccc2c1C(C)(C)CCC2(C)C	–	4.74% [at 11.4 µM] (inactive)
CC(C)NC(=O)N1CCC2(CC1)CCN(C(=O)Oc1ccccc1)CC2	inactive	–
C(=C/c1ccccc1)/CN1CCN(CCOC(c2ccccc2)c2ccccc2)CC1	5.01 µM (active)	–
OCc1cnc[nH]1	inactive	–

SMILES	AC50	activity, negative = inhibition
O=C(c1ccccc1F)c1cn(CC(=O)N2CCOCC2)c2ccccc12	inactive	–
CC(C)[C@@]1(NC(=O)[C@@H]2C[C@H]3c4cccc5[nH]cc(c45)C[C@@H]3N(C)C2)O[C@]2(O)[C@H]3CCCN3C(=O)[C@H](Cc3ccccc3)N2C1=O	inactive	–
Cc1nccc2c1[nH]c1ccccc12	10 µM (active)	–
CC(Oc1ccc(-c2ccccc2)cc1)C(=O)O (stereo not drawn)	inactive	–
CC[C@]1([C@H]2O[C@@H]([C@@H]3O[C@](O)(CO)[C@@H](C)C[C@H]3C)C[C@H]2C)CC[C@@H]([C@]2(C)CC[C@@]3(C[C@@H](O)[C@@H](C)[C@@H]([C@H](C)[C@H](OC)[C@H](C)C(=O)O)O3)O2)O1	inactive	–
N[C@H](Cn1ccc(=O)[nH]c1=O)C(=O)O	3.98 µM (active)	–
CCCc1cc2c(n1Cc1cccc(Cl)c1)C(C)C1CN(C(=O)c3ccccc3)C(C)(C(=O)OC)C21 (stereo not drawn)	12.6 µM (active)	–
c1ccc(N2CCC3(CCNCC3)CC2)nc1	1.26 µM (active)	–
CC[n+]1c(/C=C/N(C)c2ccccc2)sc2ccc(Cl)cc21	0.0112 µM (active)	–
CC[C@@](O)(C(=O)O)c1cc2n(c(=O)c1CO)Cc1cc3ccccc3nc1-2	–	10.4% [at 11.4 µM] (inactive)
O=C(Cc1ccc(Cl)c(Cl)c1)N1CCCC[C@H]1CN1CCCC1	7.94 µM (active) and 2.51 µM (active)	–
CC(=NCc1ccco1)c1c(O)n(-c2ccccc2)c(=O)[nH]c1=O	inactive	–
O=P(O)(O)C(Cl)(Cl)P(=O)(O)O	inactive	–
CC(O)(CS(=O)(=O)c1ccccc1)C(=O)Nc1cccc(C(F)(F)F)c1 (stereo not drawn)	inactive	–
NC[C@@H](O)CSP(=O)(O)O	–	3.14% [at 11.4 µM] (inactive)
C[N+]1(C)[C@@H]2CC[C@H]1CC(OC(=O)[C@@H](CO)c1ccccc1)C2 (stereo partly drawn)	inactive	–
COc1cc([C@H]2c3cc4c(cc3[C@@H](O)[C@@H]3COC(=O)[C@H]23)OCO4)cc(OC)c1OC	–	-7.23% [at 25.6 µM] (inactive)
C[N+]1(C)CCO[C@@](O)(c2ccc(-c3ccc([C@]4(O)C[N+](C)(C)CCO4)cc3)cc2)C1	inactive	–
